Compounds with a hit are over-represented: about 0.75% of the library has one in this group of screens.
Sa RN4220 lethal = S. aureus RN4220 growth inhibition; OD600, 16 h; inhibition, % (no concentration beside the values); hit rate 0.33% among 330,000; AID 1259311; in the data active = inhibition above about 85%;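 note: plate controls were untreated cells for no effect and reference antibiotic for full effect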
Sa ugtP lethal = kills S. aureus RN4220 lacking UgtP | S. aureus RN4220 ugtP deletion, OD600 growth, 16 h | growth inhibition, % (no concentration beside the values) | hit rate 0.54% among 330,000 | AID 1259309; in the data active = growth inhibition above about 68%;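 note: plate controls were untreated wells for no effect and antibiotic for full effect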
TcdB inh = TcdB glycohydrolase inhibition; hit rate 0.24% among 350,000; TcdB glycohydrolase enzymatic assay, plate reader; inhibition, % at 9.99 µM; in the data active = inhibition above about 10%
Yp Topo-I inh = inhibitors of Yersinia pestis topoisomerase I | Y. pestis Topo-I cleavage product accumulation, plate reader | activity, % at 10 µM | hit rate 0.064% among 360,000 | AID 504884; in the data active = activity above about 50%, passing the limit was not always enough
BioA inh = blocks M. tuberculosis BioA enzyme activity | purified M. tuberculosis BioA enzyme, plate reader | inhibition, % at 9.99 µM | hit rate 0.096% among 360,000 | AID 602481; in the data active = inhibition above about 40%
Mtb hypoxia inh = Mtb hypoxia fluorescent reporter inhibition. hit rate 0.1% among 300,000. fluorescence inhibition, % (concentration not given with the values). M. tuberculosis hypoxia-regulated fluorescent reporter, fluorescence; in the data active = fluorescence inhibition mostly above about 23%, no sharp cut-off; inactive = mostly below about 17%
Numbers without * were called inactive; . = not tested or not shown.

SMILES | Sa RN4220 lethal | Sa ugtP lethal | TcdB inh | Yp Topo-I inh | BioA inh | Mtb hypoxia inh
COc1cccc(C=NNC(=O)CNC(=O)/C=C\c2ccccc2)c1O | 0 | 0 | . | . | . | 8
CCOC1OC(C(=O)N2CCCCCCC2)=CC(c2csc3ccccc23)C1CCCO (centres undefined) | 3 | -7 | . | . | . | 7
CCOC(=O)C1C2COc3ccc(C)cc3C2N2C(=O)CN(CC3CCCO3)C(=O)[C@@]12C (some centres undefined) | 5 | 5 | . | . | . | 15
COc1ccc(O)c(-c2cc(-c3cccc(Br)c3)n[nH]2)c1 | 42 | 86* | . | -5 | . | 11
CCOC(=O)[C@]12Cc3ccccc3C1N(Cc1ccccc1)C(=O)c1ccccc12 (some centres undefined) | 6 | 15 | . | . | . | 8
CCOC1OC(C(=O)N2CCN(Cc3ccc4c(c3)OCO4)CC2)=CC(C2CC2)C1CCCO (centres undefined) | 2 | 2 | . | . | . | 4
COc1ccc2nc(C)cc(SCC(=O)NN=Cc3ccc(O)cc3O)c2c1 | 9 | 0 | . | . | . | 16
Cc1cc(C)c2nc(N3C(=O)C(O)=C(C(=O)c4ccco4)C3c3ccc(O)cc3)sc2c1 (centres undefined) | 2 | 85 | -1 | 3 | 0 | 0
C[C@H]1CN([C@@H](C)CO)C(=O)c2c(c3ccccc3n2C)-c2ccccc2CO[C@H]1CN(C)C | . | . | 11* | . | 1 | .
CCOC1OC(C(=O)N2CCN(Cc3ccc4c(c3)OCO4)CC2)=CC(c2ccc3c(c2)OCO3)C1CCCO (centres undefined) | 6 | 6 | . | . | . | 1
C[C@]12CCC(=O)C(O)=C1CCC1C2CC[C@]2(C)C(=O)CCC12 (some centres undefined) | 8 | 1 | . | . | . | 8
COc1cc(/C=N/Nc2ccccn2)ccc1O | . | . | 16* | -1 | . | .
Cc1c(CNC(=O)c2c([N+](=O)[O-])cnn2C)cnn1C | 1 | 4 | 24* | 1 | 2 | -1
COc1ccc(C(NC(C)=O)c2cc(Cl)c3cccnc3c2O)cc1 (centres undefined) | 5 | -3 | 11* | -8 | -5 | 5
Cc1c(NC(=O)c2ccc(S(=O)(=O)N(C)C)cc2)cccc1-n1cnnn1 | 5 | 6 | -1 | 4 | -1 | 13
Cc1cnc(C(=O)NC(C)CCc2ccccc2)cn1 (centres undefined) | -2 | 0 | 0 | 3 | . | 38*
Fc1cccc(NC(=S)NNc2c3ccccc3nc3ccccc23)c1 | -5 | 5 | 20* | -8 | . | 4
COc1ccc(C2CC(c3ccncc3)=NN2c2ccc(S(N)(=O)=O)cc2)cc1 (centres undefined) | -4 | 8 | 1 | 7 | 8 | 0
Cc1cccc(C)c1NC(=O)C1CCCN1S(=O)(=O)c1ccccc1 (centres undefined) | 4 | 5 | 1 | 9 | 0 | -3
Cc1ccc(C(=O)CC(=O)c2ccc(C)cc2O)cc1 | 2 | -6 | -8 | 2 | 0 | 9
CN1CCN(c2c(F)cc3c(=O)c(C(=O)O)cn4c3c2SCC4)CC1 | 99* | 99* | . | 1 | 1 | .
CC(=O)Nc1ccc(Oc2nc(-c3ccccn3)nc3ccccc23)cc1 | 8 | 1 | 28* | -1 | . | 16
COC(=O)c1c(NC(=O)CN2C(=O)NC3(CCCCC3C)C2=O)sc2c1CCC2 (centres undefined) | 4 | -13 | 1 | 25 | -1 | 29*
CCOC(=O)c1ccc(-n2c(CCC(=O)O)ccc2-c2ccc(F)cc2)cc1 | . | . | 17* | 8 | 2 | .
COC(=O)c1c(C(=O)OC)c(-c2ccc(OC)cc2)n2c1CS(=O)C2 (centres undefined) | 4 | 7 | 0 | 12 | 17 | 10
SMILES | Sa RN4220 lethal | Sa ugtP lethal | TcdB inh | Yp Topo-I inh | BioA inh | Mtb hypoxia inh
Cc1ccc(CSc2ncnc3c2cnn3Cc2ccccc2)cc1 | -4 | 90* | . | 25 | 0 | 12
O=C1Nc2ccc(Br)cc2C1Cc1ccccc1F (centres undefined) | 6 | -8 | 28* | 5 | 1 | 11
CC(Cn1nnc([N+](=O)[O-])n1)=NNC(=O)c1cccc(Cl)c1 | 21 | 58 | . | . | . | -1
COc1cc(C=NNC(=O)c2ccncc2)ccc1OCC(=O)Nc1ccccc1 | 2 | 1 | . | . | . | .
Cc1nn(Cc2ccccc2)c(Cl)c1/C=N/NC(=O)c1cccnc1 | . | . | 1 | 7 | 104* | .
Cc1ccc(C(=O)CSc2nnc(-c3ccc4[nH]c(C)c(C)c4c3)o2)cc1C | 18 | 98* | . | -4 | -3 | 19
Cc1ccc(N2CCN(N=Cc3sccc3C)CC2)cc1 | 13 | 10 | . | . | . | 6
CCOC(=O)C1=C(C)Nc2nnnn2C1c1ccc(OC)c(Br)c1 (centres undefined) | -4 | -6 | 12* | 1 | 3 | 4
O=C(NN=Cc1ccc([N+](=O)[O-])o1)c1cn(-c2ccccc2)nc1-c1ccccc1 | 100* | 99* | . | . | . | -9
O=C(CSc1nnc(-c2ccccc2)c(-c2ccccc2)n1)Nc1ncc(Cl)cc1Cl | 5 | 4 | . | -2 | . | 2
O=C(NC(=S)Nc1ccccc1N1CCCC1)c1ccc([N+](=O)[O-])cc1 | 2 | 42 | . | 1 | . | -6
O=C(Nc1ccno1)Nc1ccc(Cl)cc1Cl | 17 | 27 | 2 | -3 | . | 58*
C(=NN(Cc1ccccc1)c1ccccc1)c1ccco1 | 16 | 3 | . | . | . | -2
CC(=Cc1ccc(C(=O)O)cc1)c1ccc2c(c1)C(C)(C)CCC2(C)C | 77 | 99* | . | . | . | 1
Cc1cc(C(=O)NN=Cc2sc(N3CCOCC3)nc2-c2ccccc2)c(C)o1 | 94* | 95* | . | . | . | -12
COc1cc(C=Nn2c(SC)nnc(C(C)(C)C)c2=O)ccc1O | 4 | 0 | . | . | . | 0
COCc1cc(Sc2cccc(Cl)c2Cl)nc(-c2ccccc2)n1 | -11 | 91* | . | 2 | -2 | .
CCCCNc1nc(CC)c2c(c1C#N)CCCC2 | 0 | 81* | . | 5 | 1 | 6
O=C(/C=C/c1ccccc1)Nc1cccnc1Cl | 0 | 7 | 16* | -1 | 5 | 9
CCOC(=O)/C(=N/Nc1ccc(Br)cc1)N1CC(C)OC(C)C1 (centres undefined) | 4 | 10 | 34* | 10 | . | 9
CN1/C(=C/c2cccc[n+]2C)Sc2ccccc21 | 4 | 8 | 0 | -7 | 1 | -7
O=[N+]([O-])c1cc(C(F)(F)F)ccc1NCCNC(=S)Nc1ccc(Cl)cc1 | 85* | 90* | 0 | -1 | . | -2
Cc1cc(OCCn2nc(C(=O)O)c3ccccc3c2=O)ccc1C(C)C | 11 | -9 | 1 | 83* | -2 | -10
Cc1ccc(C(=NO)c2oc3c(C)c4oc(=O)cc(C)c4cc3c2C)cc1 | 27 | 1 | . | . | . | 0
CCCOc1ccc(Cc2c(Cl)nc(SC)nc2OC)cc1 | -4 | 89* | 0 | 18 | . | -2
CC(C)(C)NC(=O)c1cccc(NC(=O)c2ccc3c(c2)C(=O)N(C(C)(C)C)C3=O)c1 | 2 | 0 | 0 | 7 | 0 | -4
Fc1cccc(CCN2C(=S)NC[C@@H]2CC2CCCCC2)c1 | . | . | -6 | 52* | -2 | .
CCCCOc1c(Br)cc(/C=N/O)cc1OCC | . | . | . | 13 | 10 | .
N=C1/C(=C/c2cccs2)C(=O)N=C2SN=C(SCc3ccccc3)N12 | 83 | 83* | . | -5 | 0 | 6

Screening data deposited in PubChem BioAssay by several laboratories.
